Here are results for 8 compounds from PubChem BioAssay (NCATS).

Records with an inconclusive call do not appear. Activity calls are given as the source filed them. The call rests on the fitted dose curve.
Potency means the concentration at half of the fitted maximal effect.

A short description of the assay: Primary qHTS to identify inhibitors of SARS-CoV-2 cell entry (AID 1645846). Further: nearly all actives have a fitted effect of over 45% in size. The following applies: SARS-CoV-2 pseudovirus cell entry assay, luminescence; activity change, negative = inhibition: at 57.1 µM (top of the series) unless noted. In a few lines: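 Data are normalized to wells receiving SARS-CoV-2-S pseudoparticles and those given bald particles. Entry signal was luciferase luminescence in stable hACE2 Expi293F cells, 48 hr post-infection, after 1 hr compound pretreatment.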
(In qHTS, concentration-response curves come from the screen itself.)
With `C[C@H](NC(=O)[C@H]1NCC[C@@H]1O)c1ccc(-c2noc(CCC3CCCC3)n2)cc1`, the activity change, negative = inhibition is -92.1%.
On to `COc1cc2c(NC3CCN(CC4CCCCC4)CC3)nc(N3CCCN(C(C)C)CC3)nc2cc1OCCCN1CCCCC1`, for which the Potency is 3.16 µM (active).
`CCC(=C/[C@H](C)C/C=C/C(C)=C/[C@@H](C)C(=O)[C@@H](C)[C@H](O)[C@@H](C)C/C(C)=C/C(=O)O)/C=C/[C@@H]1OC(=O)C=C[C@@H]1C`: the activity change, negative = inhibition was -94.2%.
As to `C=C1C(=O)O[C@@H]2[C@H]3O[C@]3(C)CC/C=C(\C)CC[C@@H]12`, the Potency is 22.4 µM (active).
`COC1=C(OC)C(=O)C(C/C=C(\C)CC/C=C(\C)CC/C=C(\C)CC/C=C(/C)CC/C=C(\C)CC/C=C(\C)CC/C=C(\C)CC/C=C(\C)CC/C=C(\C)CCC=C(C)C)=C(C)C1=O`: the activity change, negative = inhibition is -14.5%.
As for `O=C(NO)c1cnc(NC2(c3ccccc3)CC2)nc1`, the outcome was inactive.
On the same count and under the same terms, as for `OC(c1ccc(-c2ccc(CN3CCN(Cc4ccncc4)CC3)cc2)c(F)c1)(C(F)(F)F)C(F)(F)F`, the entry is “inactive”.
For the compound `CCCc1cc(C(=O)N[C@H](Cc2ccc(-c3cccc(OC(F)(F)F)c3)nc2)C(=O)N[C@@H]2CCNC2)sc1C`, the Potency is 31.6 µM (active).
